IMPase Li cell: cell-permeable IMPase inhibitors with lithium potentiation; 210,000 tested, 0.35% active; CHO-M1 cells, IP1 TR-FRET (IP-One), carbachol + lithium; Potency, µM (series often up to 59.4 µM), inactives show top-dose activity, negative = IMPase inhibition, most hits filed as inhibitors;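 further: IP1 builds up when IMPase is blocked and the TR-FRET signal falls; potency means the concentration at half of the fitted maximal effect; plate controls were basal vehicle for no effect and high inhibitor control for full effect; nearly all actives have a fitted effect of over 50% in size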
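CHO cells stably expressing M1 receptor (2000/well) were cultured 16–30 h, then exposed to compounds with a small lithium addition for 30 min at 37C. IP1 was measured by TR-FRET competition; AC50 from Hill fits.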
NPSR antag: blocks cAMP signaling of the human neuropeptide S receptor; Q6W5P4; CHO-NPSR cells, cAMP TR-FRET, antagonist mode; Potency, µM (highest dose often 38.3 µM), for the others: at the highest dose activity change, negative = inhibition, most hits filed as inhibitors; 220,000 tested, 1% active; AID 1461; further: potency means the concentration at half of the fitted maximal effect; on the % scale 0 is the no-effect control and ±100 the full control effect; nearly all actives have a fitted effect of over 50% in size
Target sequence (Q6W5P4 whole entry, looked up): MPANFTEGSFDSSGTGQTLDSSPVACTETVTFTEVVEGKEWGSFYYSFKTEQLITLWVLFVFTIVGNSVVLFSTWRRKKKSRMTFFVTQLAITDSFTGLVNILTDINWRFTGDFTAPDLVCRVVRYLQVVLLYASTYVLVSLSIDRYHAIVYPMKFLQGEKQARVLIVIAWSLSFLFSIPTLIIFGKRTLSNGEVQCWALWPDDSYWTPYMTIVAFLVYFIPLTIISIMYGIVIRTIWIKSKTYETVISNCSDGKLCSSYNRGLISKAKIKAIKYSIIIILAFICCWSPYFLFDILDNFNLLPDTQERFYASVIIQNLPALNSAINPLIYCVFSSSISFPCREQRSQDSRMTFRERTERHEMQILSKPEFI
HTT cytoprotect: Huntington cell model cytoprotection by ATP luminescence. PC12 HTT-Q103 induced, cytoprotection, ATP luminescence, 40 h. Potency, µM (series often up to 56.4 µM), inactives show cytoprotection (ATP increase), hits mostly activators. 230,000 tested, 0.14% active; further: potency means the concentration at half of the fitted maximal effect; % of control where 0% means no effect; nearly all actives have a fitted effect of over 45% in size
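PC12 cells stably carrying ecdysone-inducible Htt exon 1 (Q103)–GFP were induced with 100 nM tebufenozide (final) alongside library compounds in a dose series. Cytoprotection was scored as retained ATP by ATPlite luminescence.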
IMPase cell inh: membrane-permeable compound that blocks inositol monophosphatase; inhibition (IP1 accumulation), % at 46.1 µM; CHO-M1 cells, IP1 accumulation, HTRF TR-FRET ratio; P97697; 120,000 tested, under 10 active; AID 901; active means well fitted curve in the direction sought with a large enough effect in the signal ratio, not every such curve was filed as active; inconclusive means small, poorly fitted or top-dose-only effect, or a change in a side signal; inactive means no such curve, though single readings can be large or run the other way; the % refers to the signal ratio;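 further: cells stimulated with carbachol in lithium chloride buffer; plate controls were DMSO basal wells for no effect and reference inhibitor wells for full effect; higher means more IMPase inhibition seen as more IP1 and lower FRET ratio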
Target sequence (P97697 whole entry, looked up): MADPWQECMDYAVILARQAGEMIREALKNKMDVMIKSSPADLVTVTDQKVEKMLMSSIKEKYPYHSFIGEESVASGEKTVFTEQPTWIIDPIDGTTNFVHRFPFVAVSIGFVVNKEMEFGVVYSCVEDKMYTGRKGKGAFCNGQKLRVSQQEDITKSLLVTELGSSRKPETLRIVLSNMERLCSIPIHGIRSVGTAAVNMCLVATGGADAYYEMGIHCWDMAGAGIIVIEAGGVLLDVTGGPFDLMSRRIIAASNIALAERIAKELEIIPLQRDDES
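Carbachol-driven Gq signalling in CHO-M1 cells (2000/well) generates IP1. Compounds that block IMPase raise IP1 and so reduce the FRET signal from Eu-anti-IP1 and d2-IP1 after a 10 min room-temperature lysis.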
PNC assembly inh: inhibitors of perinucleolar compartment assembly | PC3M PTB-GFP, PNC prevalence imaging, 16 h; hits give low values | activity change (PNC), negative = inhibition, % at 10 µM | 140,000 tested, 3.1% active;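 active means readout at or below -70, meaning at least 70% loss of cells showing the perinucleolar compartment, a nuclear body marking cancer cells; inconclusive means readout between -30 and a set limit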;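 further: plate controls were DMSO wells for no effect and camptothecin positive control wells for full effect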
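Read-out is percentage of cells bearing a perinucleolar compartment, from automated 20x imaging of fixed, Hoechst-stained PC3M PTB-GFP cells. Cells were seeded 4 h, then exposed 16 h to compound (23 nl of library stock) in duplicate plates.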
HTT aggregate: inhibitors of mutant huntingtin aggregate formation in PC12 cells; PC12 HttQ103-GFP aggregates, Acumen cytometry, 40 h; AID 1688; Potency, µM (series often up to 46.1 µM), without a hit: at the top dose activity change, negative = inhibition, hits mostly inhibitors; 220,000 tested, 1.1% active; further: potency means the concentration at half of the fitted maximal effect; on the % scale 0 is the no-effect control and ±100 the full control effect; nearly all actives have a fitted effect of over 60% in size
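Huntingtin Q103 exon 1–GFP aggregates in induced PC12 cells (100 nM tebufenozide) were quantified by cytometry from lysates, with compounds dosed in titration.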
An asterisk follows results filed as active; ? = inconclusive; . = no result shown; ! = not confirmed by another sample; [ ] = remark or other dose. Most compounds without a hit are left out; they make up all but 3.4% or so of the library. Unless noted, the call rests on the fitted dose curve; in most records, active means well fitted curve in the direction sought with a large enough effect; inconclusive means small, poorly fitted or top-dose-only effect, or another doubt; inactive means no such curve, though single readings can be large; an effect the other way counts as inactive or inconclusive.

SMILES | IMPase Li cell | NPSR antag | HTT cytoprotect | IMPase cell inh | PNC assembly inh | HTT aggregate
Cc1ccc(Nc2nnns2)cc1C | 3%[38.3 µM] | 1%[46.1 µM] | -32% | -8 | -82* | 5%
CN(C)c1ncc2ncc(=O)n(Cc3cccs3)c2n1 | 16% | . | -11% | . | . | .
COc1ccccc1N1CCN(CCN(C(=O)c2ccc(I)cc2)c2ccccn2)CC1 | . | . | -9%[1.9 µM] | . | . | .
COc1cc(-n2c(=O)c3ccccc3n(CC(=O)c3ccc(Br)cc3)c2=O)cc(OC)c1OC | 22µM* | -31% | -44% | . | . | 7%
CCC(C)Cn1c(C)nc2ccccc21 (stereo not drawn) | 12%[38.3 µM] | 10%[46.1 µM] | -31% | 8 | ? | 20µM*
Cc1ccc(S(=O)(=O)c2nc(-c3cccc(Cl)c3)oc2NCc2ccccc2)cc1 | . | . | . | -26 | . | .
COc1cccc(/C=N/Nc2nc3ccccc3n3cnnc23)c1O | 11% | -26%[46.1 µM] | -42%[10 µM] | 7 | -6 | 8.9µM*
Cc1ccc(Nc2ncnc3ccccc23)cc1 | 9% | 19% | -4%[10 µM] | . | . | -8%[9.22 µM]
O=S(=O)(C/C(=C/CO)S(=O)(=O)c1ccccc1)c1ccccc1 | 26%[38.3 µM] | -14%[46.1 µM] | 16%[0.074 µM] | 9 | -95* | ?
COc1ccc(C2CC(c3cc(Br)ccc3F)n3nnnc3N2)cc1 (stereo not drawn) | 22%[38.3 µM] | -21%[46.1 µM] | -7% | 6 | -4 | 5%
C/C=C/C=C/[C@H]1Cc2cc(O)cc(O)c2O1 | . | 13% | 21%[10 µM] | . | . | 5%[9.22 µM]
O=C(CN1CCOCC1)Nc1cccc(Br)c1 | 17%[38.3 µM] | -5%[46.1 µM] | 10% | 7 | 9 | 3.2µM*
O=C(COC(=O)c1ccc(NS(=O)(=O)c2ccc3c(c2)OCCO3)cc1)NCC1CCCO1 (stereo not drawn) | 6%[38.3 µM] | -5%[46.1 µM] | -13%[10 µM] | 1 | -92* | -30%
CSc1ccc(CN2CCC(O)CC2)cc1 | . | . | 8%[10 µM] | . | . | .
COC(=O)c1ccc(C)c(NS(=O)(=O)c2ccc(OC)cc2)c1 | -5%[38.3 µM] | ? | -6%[10 µM] | 6 | -94* | -5%
Cc1cc(N2CCC(C)CC2)nc(SCC(=O)c2ccccc2)n1 | 13% | -49% | 12%[10 µM] | 13 | -119* | ?
CN1CCc2c(sc(NC(=O)c3cc4cc([N+](=O)[O-])ccc4s3)c2C(N)=O)C1 | 13% | -26% | -202% | . | . | 7.1µM*
CC(C)CCn1cnc2c1c(=O)n(C)c(=O)n2C | -1% | -3%[46.1 µM] | -10%[0.074 µM] | 16 | -20 | -23%
CN1Cc2cc(C(=O)c3ccccc3O)cnc2NC1=O | 2%[38.3 µM] | -10%[46.1 µM] | 0% | ? | ? | 3%
CCOC(=O)c1c(NC(=O)COC)sc(C(C)=O)c1C | 15%[38.3 µM] | -10%[46.1 µM] | -1%[1.9 µM] | -12 | -6 | 6%
CCC(C)NC(=O)CSc1nc(-c2cccs2)cc(C(F)(F)F)n1 (stereo not drawn) | 1%[38.3 µM] | ? | -13%[10 µM] | 3 | 16 | 13µM*
CCCCCCc1cc2cc(C(=O)Nc3ccccc3)c(=O)oc2cc1O | 6% | -23% | -39%[10 µM] | . | -20 | 2.2µM*
O=C1S/C(=C/c2ccc(N3CCOCC3)o2)C(=O)N1Cc1ccc(F)cc1 | -17%[38.3 µM] | -18%[46.1 µM] | -40% | 5 | 36 | 13%
COc1cc(C(=O)N/N=C/c2sc(N3CCOCC3)nc2-c2ccccc2)cc(OC)c1OC | 5% | -6% | -18% | . | . | 6%
CS(=O)(=O)Nc1cccc(-c2nc(NCc3ccccc3)c3ccccc3n2)c1 | 25% | . | -5% | . | . | .
SMILES | IMPase Li cell | NPSR antag | HTT cytoprotect | IMPase cell inh | PNC assembly inh | HTT aggregate
Cc1ccc(NC(=O)CN(C)C(=O)COc2cccc3cccnc23)cc1 | -7% | 7% | -6%[10 µM] | . | 43 | -2%
Cc1ccc(N2C(=O)NC(NC(=O)C3CC3)(C(F)(F)F)C2=O)cc1 (stereo not drawn) | -5% | 12% | . | . | -100* | 12%
COc1ccc2cnn(CCOc3cc(C)ccc3C(C)C)c(=O)c2c1OC | 6% | -40% | . | . | -113* | 9%
Cc1cc(C)c[n+](C2=C([O-])c3ccccc3C(=O)/C2=N\S(=O)(=O)c2cccs2)c1 | 4% | 19% | -6%[1.9 µM] | 12 | 47 | -11%
CN1/C(=C\C=O)C(C)(C)c2ccccc21 | 1% | 9% | -20% | . | . | ?
Cc1ccccc1-c1cc(C(=O)Nc2nc3c(s2)CCCC3)c2ccccc2n1 | 20%[38.3 µM] | -10%[46.1 µM] | -1% | 0 | -100* | -25%
CSc1ncc(Cl)c(C(=O)C(C#N)c2nc3c(C)cc(C)cc3c(=O)[nH]2)n1 (stereo not drawn) | 14% | -18% | -16%[10 µM] | 8 | -95* | -19%
Cc1ccc(N=C2NC(=O)c3cc([N+](=O)[O-])ccc32)cc1 | 13µM* | -52% | -12%[10 µM] | ? | 58 | 5%
CC(Oc1ccccc1)C(=O)NC1CCN(Cc2ccccc2)CC1 (stereo not drawn) | 46%[38.3 µM] | 0%[46.1 µM] | 9%[10 µM] | 8 | -84* | -6%
CO/N=C(\C(=O)NC1C(=O)N2C(C(=O)OCOC(=O)C(C)(C)C)=C(/C=C\c3scnc3C)CSC12)c1csc(N)n1 (stereo not drawn) | -19% | . | -3% | . | . | .
CCCOc1ccc(Cc2nc(N)nc(N)n2)cc1 | -1%[38.3 µM] | -16%[46.1 µM] | -15%[0.074 µM] | -9 | -11 | ?
COc1ccccc1N1CCN(/N=C/c2cccc(OC)c2OC)CC1 | 10% | -3% | . | . | . | 17%
CCCc1cc(=O)oc2c(CN3CCN(C)CC3)c(O)c(Cl)cc12 | . | 5%[46.1 µM] | -4% | -22 | 16 | -1%
Cc1c(O)c(O)cc2c1oc1c3ccccc3oc(=O)c21 | 2% | . | -49% | . | . | .
CC1CCC2C(=O)N3C(CCC(C)[C@@H]3c3ccc(Br)cc3)C(=O)N2C1c1ccc(Br)cc1 (stereo partly drawn) | . | . | -29%[10 µM] | . | . | .
CCN1/C(=C/C=C/c2oc3ccc(-c4ccccc4)cc3[n+]2CC)Oc2ccc(-c3ccccc3)cc21 | 16% | ? | -94%[10 µM] | . | . | 0.35µM*
COC(=O)[C@@H](NC(=O)O[C@H]1C(=O)c2cc(OC)ccc2O[C@@H]1c1ccc(OC)c(Br)c1)C(C)C | 10% | . | -36% | . | . | .
O=C(N/N=C\c1ccc(F)cc1)c1cc(OCC(F)(F)F)ccc1OCC(F)(F)F | 11%[38.3 µM] | -24%[46.1 µM] | -14% | 4 | -87* | -8%
CCCCn1c(-c2csc(C(C)C)c2)n[nH]c1=S | 9% | -19% | . | . | -109* | 9%
O=C(O)CN(CC(=O)O)Cc1cc2c(-c3ccccc3C(=O)O)c3cc(CN(CC(=O)O)CC(=O)O)c(=O)cc-3oc2cc1O | -23% | . | . | . | . | 0.18µM*

Screening data from PubChem.
